Results on seven compounds are retold here after PubChem BioAssay (NCI).

Holding throughout (assay): NCI-60 one-dose screen, 48 h (100 = growth as untreated, 0 = no growth, -100 = all killed)
Conditions in all cases: 10 µM unless noted

The test system of test [1] is HCT-15 colon.
For test [2], the system named is HT29 colon.
Test [3] deals with SNB-75 CNS.
Test [4] has as its system SNB-19 CNS.
In test [5] the test system is U251 CNS.
Test [6] has as its system PC-3 prostate.
In test [7] the test system is SK-MEL-5 melanoma.
The test system of test [8] is UACC-62 melanoma.
The test system of test [9] is LOX IMVI melanoma.
Test [10] concerns SK-MEL-28 melanoma.
In test [11] the test system is SK-MEL-2 melanoma.
The test system of test [12] is EKVX NSCLC.
The subject of test [13] is SN12C renal.
Test [14] concerns UO-31 renal.
The test system of test [15] is TK-10 renal.
For test [16], the system named is ACHN renal.
Test [17] relates to CAKI-1 renal.
Test [18] deals with A498 renal.
In test [19] the test system is CCRF-CEM leukemia.
The subject of test [20] is MOLT-4 leukemia.

This is part of a sample that, as a whole, favours compounds with a hit. Of some 83,000 tested, about 20% had one in any assay.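 Activity criterion: percent growth below 10, measured after cells in 96-well plates were exposed to a single compound concentration for 48 hours.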 A number with no mark means an inactive call. Calls of active or inactive are those of the source.

With `O=C(Nc1ccc(Cl)c(C(F)(F)F)c1)Nc1ccc2oc(=O)ccc2c1`, the growth in test [1] was 16.6%; in test [2], 65.4%; in [3] it was 58.6%; in [4], 28.5%; in test [5] it was 31.3%; in [6] it was 10.6%. Moreover, the growth is 41.4% in [7]; 27.9% in [8]; 1.96% (active) in [9]; 66.7% in test [10]; 71.2% in test [11]; 35.2% in test [12]. Further, the growth in test [13] is 31.9%; in [14], 31.3%; in test [15] it was 70.4%; in test [16], 10.2%; in [17], 36.1%; in test [18], 33%. For the same compound, the growth in [19] was 25.5%; in [20], 28.2%.
With `NC1[C@H]2CN(c3cnc(C(=O)Nc4cc(F)cc5cccnc45)cn3)C[C@@H]12` (stereo not given in full), the growth in test [1] is 32.2%; in test [2], 26.9%; in test [3], 56.7%; in test [4], 75.2%; in test [5], 60.7%; in [6], 65.7%. Besides, the growth was 89% in test [7]; 92.1% in test [8]; 71.5% in [9]; 86.1% in [10]; 92.5% in [11]; 82.1% in [12]. Besides, the growth in test [13] was 69.8%; in [14] it was 44.6%; in test [15], 87.7%; in test [16], 32.5%; in test [17], 49.9%; in test [18], 75.4%. Further, the growth in test [19] is 30%; in test [20] it was 18.1%.
Turning to `NS(=O)(=O)c1ccc(Nc2nc(N/N=C/C=C/c3ccccc3)nc(Nc3ccccc3)n2)cc1`, the growth in test [1] was 45%; in test [2], 34.6%; in [3], 43%; in [4] it was 48.4%; in test [5], 51.1%; in test [6], 47.5%. Further, the growth in test [7] was 40.3%; in [8], 66.4%; in test [9], 27.3%; in test [10] it was 60.3%; in test [11] it was 45%; in [12] it was 71.3%. Also, the growth in [13] is 48.1%; in test [14], 39.6%; in test [15] it was 86.8%; in [16], 38.5%; in [17], 46.1%; in [18], 40.2%. Moreover, the figures for the growth in test [19] and in [20] were 24.8% and 12.3%, respectively.
`NCCNC(=O)c1cccc(COc2ccccc2NC(=O)c2cc(Cl)c(Cl)[nH]2)c1`: the growth was 94.3% in test [1]; 109% in test [2]; 72.5% in test [3]; 96.9% in [4]; 88.7% in test [5]; 102% in test [6]. The growth was 99.4% in [7]; 87.3% in [8]; 81.5% in test [9]; 94.8% in test [10]; 106% in test [11]; 94.4% in test [12]. Also, the growth was 100% in test [13]; 92.2% in test [14]; 94.2% in test [15]; 100% in test [16]; 81.9% in [17]; 81.5% in test [18]. Besides, the growth was 85.8% in [19] and 89.5% in test [20].
In the case of `CCN(CC)CCOc1ccc(C(=C(c2ccccc2)C2CCCC2)c2ccc(OCCN(CC)CC)cc2)cc1`, the growth in test [1] was -70.2% (active); in test [2] it was -5.44% (active); in [3], 10.3%; in test [4], 14.6%; in test [5], 20.5%; in test [6], 14.6%. Also, the growth was -82.4% (active) in test [7]; -74.7% (active) in test [8]; -56.6% (active) in test [9]; 29% in test [10]; 6.57% (active) in test [11]; 48.4% in [12]. Moreover, the growth was 6.33% (active) in test [13]; 86.5% in test [14]; 74.3% in test [15]; 95.3% in test [16]; 94.2% in [17]; 96.5% in [18]. For the same compound, the growth in [19] was 8.31% (active); in [20] it was 0.859% (active).
Take `CC(=O)Nc1cc(N2CCOCC2)c2nc(NC(=O)c3[nH]c(C)c(Cl)c3Cl)sc2c1`: the growth in test [1] is 66.9%; in [2], 65.1%; in test [3] it was 17.3%; in test [4], 83.9%; in test [5], 57.8%; in [6] it was 64.3%. For the same compound, the growth in [7] is 77.6%; in test [8], 94.8%; in test [9], 57%; in test [10] it was 67.5%; in test [11], 83%; in test [12] it was 85.1%. In addition, the growth was 49.8% in test [13]; 57.9% in test [14]; 112% in test [15]; 49.3% in test [16]; 93.1% in test [17]; 95.6% in test [18]. For the same compound, the growth in [19] is 74.2%; in [20], 65%.
As for `CCN(CC)c1ccc(/C=N/NC(=O)c2ccc(S(N)(=O)=O)cc2)c(O)c1`, the growth was 20.9% in test [1]; 25.4% in test [2]; 47.8% in test [3]; 29.9% in test [4]; 20.8% in [5]; 34.9% in [6]. For the same compound, the growth in [7] is -7.45% (active); in test [8], -3.75% (active); in test [9], 0.484% (active); in test [10] it was 20.6%; in [11] it was 47.2%; in [12], 15.9%. Besides, the growth in [13] was 28.3%; in test [14], 7.5% (active); in [15], 37.4%; in test [16] it was 14.8%; in test [17] it was 22.1%; in test [18], 24%. The growth in test [19] was 9.4% (active); in test [20], 11.2%.
